Lassa entry inh = qHTS for Inhibitors of binding or entry into cells for Lassa Virus | AID 540256, 2011 | Potency, µM (series often up to 37.9 µM), actives largely listed as inhibitors | Lassa virus pseudotype entry inhibition, cell reporter | 300,000 compounds, 1.2% hits; calls by dose curve; tested in HEK293 cells; note: nearly all actives have a fitted effect of over 50% in size
Shiga toxin inh = A qHTS for Small Molecule Inhibitors of Shiga Toxin; Vero cells, Shiga toxin protein synthesis inhibition reporter; inhibition, % at 38.7 µM; 290,000 compounds, 9.2% hits; AID 2315, 2010; in the data active = inhibition mostly above about 28%, no sharp cut-off; inactive = mostly below about 43%
Pf growth 96h = Primary qHTS for delayed death inhibitors of the malarial parasite plastid, 96 hour incubation | P. falciparum luciferase reporter growth, 96 h | Potency, µM (highest dose often 28.7 µM), most hits filed as inhibitors | 320,000 compounds, 6.9% hits
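Luminescence readout: decreased luciferase signal marks inhibited growth of reporter-expressing P. falciparum in infected red cells (2% hematocrit, 0.05% parasitemia final), exposed to compound two generations (96 h, 37 C, 5% CO2).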
Pf growth 48h = Primary qHTS for delayed death inhibitors of the malarial parasite plastid, 48 hour incubation | P. falciparum luciferase growth in erythrocytes, 48 h | Potency, µM (titrated, usually from 28.7 µM), hits mostly inhibitors | 310,000 compounds, 5.9% hits
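A one-generation exposure of luciferase-tagged malaria parasites in RPMI 1640/Albumax erythrocyte culture, 37 C and 5% CO2. Inhibition is inferred from decreased luminescence after adding detection reagent.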
Cycloheximide cs = Cycloheximide Counterscreen for Small Molecule Inhibitors of Shiga Toxin; cell reporter, cycloheximide protein synthesis inhibition counterscreen; max response, %; 300,000 compounds, 12% hits; in the data active = max response mostly above about 13%, no sharp cut-off; inactive = mostly below about 14%; note: read at 38.3 µM for the half of the compounds with a filed dose
MARV entry inh = qHTS for inhibitors of binding or entry into cells for Marburg Virus; Marburg virus pseudotyped entry inhibition, cell reporter; Potency, µM (series often up to 37.8 µM), most hits filed as inhibitors; 300,000 compounds, 1.8% hits; calls by dose curve; tested in HEK293 cells
Each line names hits and unclear results; the compound was inactive in the other large screens. An excerpt weighted towards active compounds, which were near 19% of everything screened. Unless noted, calls come from the whole dose curve; as a rule, active = well fitted inhibition curve with a large enough effect; inconclusive = small, poorly fitted or top-dose-only effect, or another doubt; inactive = no such curve, though single readings can be large or run the other way.

O=C(NCCc1ccccc1)c1ccc2c(=O)[nH]c3c(C(=O)NCC4CCCO4)sc(=S)n3c2c1 (configuration not stated)	Pf growth 96h inconclusive, Pf growth 48h inconclusive
Cc1nc2ccccn2c1C(=O)CSc1ccc(Cl)cc1Cl	Pf growth 96h inconclusive
O=C(Cc1nc2ccccc2[nH]1)c1ccc(Br)cc1	Shiga toxin inh 76, Pf growth 96h 1.7µM, Pf growth 48h inconclusive, Cycloheximide cs 28
Cc1nn(C(C)C(=O)NCc2ccco2)c(C)c1[N+](=O)[O-] (configuration not stated)	none (no result: Lassa entry inh, MARV entry inh)
OCCC1CN(Cc2ccc3nonc3c2)CCN1Cc1ccsc1 (configuration not stated)	MARV entry inh inconclusive
O=C(Nc1cccc(C(F)(F)F)c1)c1ccco1	Cycloheximide cs 11
Cc1ccc(NC(=O)C(C)[n+]2ccccc2)cc1[N+](=O)[O-] (configuration not stated)	Lassa entry inh inconclusive
CCSc1sccc1C1C(C#N)=C(N)N(c2cccnc2)C2=C1C(=O)CCC2 (configuration not stated)	Pf growth 48h 12µM
CC(C)OC(=O)CCC1(C(=O)O)CCC(=O)NC1 (configuration not stated)	Pf growth 48h 1.31µM (no result: Pf growth 96h)
CC(=O)Nc1ccc(NC(=O)c2ccc(NC(=O)c3ccccc3)cc2)cc1	Pf growth 96h inconclusive (no result: Lassa entry inh, MARV entry inh)
CCOC(=O)NC(N(O)c1cccc(Cl)c1)C(Cl)(Cl)Cl (configuration not stated)	Cycloheximide cs 20.4
COc1cccc(OCc2cc(C(=O)N3CCNC(=O)C3Cc3ccccc3)no2)c1 (configuration not stated)	Shiga toxin inh 74, Pf growth 48h inconclusive, Cycloheximide cs 40
Cc1ccc(OCC(=O)Nc2nnc(S(=O)(=O)N3CCCCCC3)s2)cc1	Lassa entry inh inconclusive, Pf growth 96h inconclusive (no result: MARV entry inh)
CCCOc1ccc(NC(=O)CC2Nc3ccccc3NC2=O)cc1 (configuration not stated)	Pf growth 96h inconclusive (no result: Lassa entry inh, MARV entry inh)
COc1ccccc1C=NNc1ccc([N+](=O)[O-])cn1	none (no result: Shiga toxin inh, Pf growth 96h, Pf growth 48h, Cycloheximide cs)
Cc1ccc(CNS(=O)(=O)c2ccc3c(c2)CCN3S(C)(=O)=O)cc1	none (no result: Shiga toxin inh, Pf growth 96h, Pf growth 48h, Cycloheximide cs, MARV entry inh)
CCN(CC)S(=O)(=O)c1ccc(C(=O)OCCN2C(=O)CCC2=O)cc1	none (no result: Lassa entry inh, Pf growth 48h)
CCOc1ccc(-c2onc(C(F)(F)F)c2-c2cscn2)c(O)c1	Pf growth 48h 4.7µM (no result: Pf growth 96h)
CCCN1CCN(CCCNC(=O)c2c(C)nn(-c3ccc(F)cc3)c2-n2cccc2)CC1	none (no result: Shiga toxin inh, Pf growth 96h, Pf growth 48h, Cycloheximide cs, MARV entry inh)
Cc1ccc(-n2ncc3c2CCCC3NC(=O)CCCN2CCCC2=O)cc1C (configuration not stated)	Pf growth 96h 4.7µM, Pf growth 48h inconclusive
COc1cc(C(=O)NCc2nnc(SCC(=O)c3ccccc3)o2)cc(OC)c1OC	none (no result: Lassa entry inh, MARV entry inh)
Fc1ccccc1NC(=S)Nc1ccc(CN2CCOCC2)cc1	Shiga toxin inh 66, Cycloheximide cs 23
COc1ccccc1NS(=O)(=O)c1cccc(NC(=O)c2cncc(Br)c2)c1	Lassa entry inh inconclusive, MARV entry inh 3.5µM (no result: Shiga toxin inh, Pf growth 96h, Pf growth 48h, Cycloheximide cs)
O=C(/C=C/c1cccs1)c1cc(Cl)ccc1O	Pf growth 48h inconclusive (no result: Lassa entry inh, MARV entry inh)
O=[N+]([O-])c1cccc(-c2ncc3ccccn23)c1	Shiga toxin inh 68, Pf growth 48h inconclusive, Cycloheximide cs 31
COc1ccc(-c2[nH]ncc2Oc2ccccc2OC)c(O)c1	Pf growth 48h inconclusive
Cc1nc2c(-c3ccccc3)c(C)nn2c(C)c1CCC(=O)O	none (no result: Lassa entry inh, MARV entry inh)
O=C(N/N=C/c1ccc2cccnc2c1)c1nc2ccccc2c(=O)[nH]1	Lassa entry inh inconclusive, Shiga toxin inh 34.9, Cycloheximide cs 29.6
O=C(/C=C/c1ccc(F)cc1)N1CCCc2ccccc21	Shiga toxin inh 43, Pf growth 96h inconclusive (no result: Lassa entry inh)
OCCC1CN(Cc2ccc(F)cc2)CCN1CCc1ccccc1 (configuration not stated)	Pf growth 96h inconclusive, Pf growth 48h inconclusive (no result: Lassa entry inh, MARV entry inh)
Cc1ccc(/C=C/c2nnc(-c3ccccc3)o2)cc1	Lassa entry inh inconclusive, Cycloheximide cs 22.9, MARV entry inh inconclusive
